A selection: hits, their analogues and other compounds. The true share with any hit is near 5.2%.
Tau FP inhib: inhibitors of human tau fibril formation; 0.39% of 280,000 active; AID 1468; Potency, µM (doses to about 57.7 µM), for the others: at the highest dose activity, negative = inhibition, actives largely listed as inhibitors; K18 P301L tau heparin fibrillization, Alexa594 FP, 6 h; P10636; note: potency is the fitted concentration of half-maximal effect; nearly all actives have a fitted effect of over 55% in size
Target sequence (P10636 561-689 P618L limits assumed): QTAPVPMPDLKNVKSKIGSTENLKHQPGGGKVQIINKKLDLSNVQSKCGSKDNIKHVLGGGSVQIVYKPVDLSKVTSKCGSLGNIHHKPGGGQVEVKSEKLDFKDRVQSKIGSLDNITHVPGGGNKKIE
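Human K18 P301L fragment (15 uM unlabeled plus 0.24 uM Alexa 594-labeled) in 100 mM sodium acetate pH 7 with compound, aggregation induced by 20 uM heparin for 6 hr at 37 C. ThT (30 uM) added for 1 hr, then Alexa 594 FP read.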
Coupling enz: inhibits coupling enzyme system, counter-screen for aldolase hits. coupling enzyme system counterscreen, AmpLite Red fluorescence. 0.67% of 290,000 active. activity change, negative = inhibition, % at 58.2 µM, hits read low; in the data active = activity change below about -30%
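Activity here indicates interference with the coupling reaction, not aldolase inhibition. Compounds at 57.5 uM final met coupling enzymes for 10 min at RT; substrate and AmpLite Red detection followed, with a 525/598 nm fluorescence read after 20 min.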
Tau fluor counter: counter-screen for tau fibril formation inhibitors. tau K18 P301L Alexa594 fluorescence, heparin fibrillization. Potency, µM (titrated, usually from 57.7 µM), without a hit: at the highest dose activity change, negative = decrease. 0.93% of 280,000 active. AID 1463; note: potency is the fitted concentration of half-maximal effect; nearly all actives have a fitted effect of over 55% in size
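Human K18 P301L tau (15 uM unlabeled plus 0.24 uM Alexa 594-labeled, final) in 100 mM sodium acetate pH 7 was mixed with compound and 20 uM heparin and incubated 6 hr at 37 C.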
Tau ThT inhib: tau fibrillization inhibition (ThT binding); P10636; recombinant tau K18 P301L (four-repeat tau fragment), heparin-induced fibrillization, ThT fluorescence; Potency, µM (top dose mostly 57.4 µM), without a hit: at the highest dose activity, negative = inhibition, actives largely listed as inhibitors; 2.1% of 270,000 active; AID 1460; note: potency is the fitted concentration of half-maximal effect; nearly all actives have a fitted effect of over 55% in size
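K18 P301L tau (15 uM + 0.24 uM Alexa 594-tagged), heparin 20 uM, NaOAc pH 7, 6 h 37 C; ThT 30 uM, 1 h RT, ex 450/em 510 nm.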
Sfp PPTase inh: blocks B. subtilis Sfp PPTase activity. 3.5% of 310,000 active. Potency, µM, for inactives: largest response in the series, negative = inhibition, hits mostly inhibitors. AID 1490. Biochemical Sfp PPTase activity, qHTS. Q9F4F7;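 note: the enzyme is Sfp with the accession as filed and its product quenches rhodamine fluorescence; potency is the fitted concentration of half-maximal effect; 0% = enzyme reaction without inhibitor and -100% = no enzyme wells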
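Reaction rates are the 30-min fluorescence difference (ex 525, em 598 nm) in wells containing 15 nM Sfp, 5 uM rhodamine-CoA and 12.5 uM BHQ-2-YbbR at pH 7.6 with 10 mM MgCl2.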
Starred values were filed as active, the others as inactive; ? = inconclusive; . = no result shown; [ ] = dose if it differs, or a comment. Unless noted, calls come from the whole dose curve; as a rule, active = well fitted curve in the direction sought with a large enough effect; inconclusive = small, poorly fitted or top-dose-only effect, or another doubt; inactive = no such curve, though single readings can be large; an effect the other way counts as inactive or inconclusive. Unless noted, % is set by controls: 0 for no effect and ±100 for the full control effect.

SMILES | Tau FP inhib | Coupling enz | Tau fluor counter | Tau ThT inhib | Sfp PPTase inh
C=CCc1c(C)[nH]c2c(OC)cccc2c1=S | -9.9% | -1.8 | -6.7% | -14.9% | 12.6µM*
Cc1coc2c(C)c3oc(=O)c(CCC(=O)NCCc4ccc(Cl)cc4)c(C)c3cc12 | -4.2% | . | -3.4% | -1.1% | .
Cn1c(=O)[nH]c(=O)c2c1nc(SCC(=O)O)n2CCc1ccccc1 | 4.3% | 3.4 | 3.9% | 1.6% | 44.7µM*
Nc1nonc1C(=O)N/N=C/c1ccc(-c2ccc(Cl)c(C(=O)O)c2)o1 | 5.4% | -2.1 | 7.1% | ? | 8.91µM*
CCn1c(=O)c(NC(=O)c2ccccc2)c2n(c1=S)CCCCC2 | -13.2% | -35.1* | -11.3% | -5.1% | 8.3%
COc1ccc(C(=O)CSc2nnc(-c3cccnc3)n2Cc2ccco2)cc1 | -6.0% | -0.8 | -4.4% | -12.6% | -0.3%
CC(CCc1ccco1)NC(=O)Cn1ncc2c1-c1ccccc1OC2 (stereo not drawn) | -4.2% | 12.9 | -2.1% | -11.7% | 50.1µM*
Nc1nc(SCC(=O)c2ccc(Oc3ccccc3)cc2)n[nH]1 | 0.8% | -0.1 | -11.0% | -11.9% | 50.1µM*
O=C(CCCOc1ccc(Cl)cc1Cl)N/N=C/c1cccc([N+](=O)[O-])c1 | 6.5% | -38.8* | -1.5% | 3.2% | -8.4%
CC(=O)Nc1ccc2nc(-c3ccco3)[nH]c2c1 | 3.4% | -2.5 | -2.1% | -9.2% | -1.3%
COc1ccc(OC)c(CNC(=O)c2ccc(Sc3ccc(C)cc3)c(N)c2)c1 | 5.1% | . | ? | 1.4% | .
c1ccc(COc2ccc(-c3sc(Nc4ccccc4)n[n+]3-c3ccccc3)cc2)cc1 | . | 0.4 | . | . | 56.2µM*
COc1ccccc1C1C(C#N)=C(N)Oc2cc(C)n(Cc3ccccn3)c(=O)c21 (stereo not drawn) | -10.2% | -21.4 | -11.4% | ? | 50.1µM*
Oc1ccccc1Nc1nc(NCc2ccco2)c2ccccc2n1 | -10.0% | -0.8 | 17.8µM*[quencher] | ? | 25.1µM*
CCOC(=O)/C(=C/C=C1\Sc2ccccc2N1CC)C(C)=O | ? | -6.9 | -23.3% | ? | -3.7%
CCCCCn1c(C)c2c(OCC)cccc(=O)c2c1C | -1.3%[0.0958 µM] | 0.0 | 8.8%[0.0958 µM] | . | -17.5%
CC(C)CO/N=C1/[C@H]2O[C@@H]2[C@@H](O)[C@H]2[C@H]1CCn1c(=O)n(Cc3cc4c(cc3Cl)OCO4)c(=O)n12 | -4.7%[11.6 µM] | -2.7 | -4.7%[11.6 µM] | -4.5%[11.5 µM] | 7.8%
O=C(CSc1nc2ccccc2[nH]1)N1CCN(c2ccc(F)cc2)CC1 | 5.9% | 1.4 | -8.2% | -12.0% | -3.5%
CC(=O)c1cccc(NS(=O)(=O)c2ccc3[nH]c4c(c3c2)CCCCC4)c1 | 2.0% | . | 14.1µM*[quencher] | -1.8% | .
Brc1ccc(C2=Nn3c(Cn4nnc5ccccc54)nnc3SC2)cc1 | -0.1% | 2.4 | -1.2% | -7.7% | 28.2µM*
O=C(c1cc2cc3ccc(Cl)cc3nc2o1)N1CCN(c2cccc(Cl)c2)CC1 | ? | . | -20.6% | ? | .
c1ccc(-c2cc3c(ccc4nonc43)nn2)cc1 | -3.0% | 2.2 | -5.5% | -8.0% | 25.4%
CCCCNC(=O)c1sc(=S)n(-c2ccccc2OC)c1N | 3.3% | -5.3 | -6.5% | -9.9% | 44.7µM*
COc1ccc(CCN(C)CC(=O)Nc2cc(C)nc3ccccc23)cc1OC | -4.6% | -2.3 | -17.2% | -17.0% | 79.4µM*
O=C1/C(=C/c2ccc(O)c(O)c2)Oc2ccccc21 | . | -10.1 | . | . | ?
SMILES | Tau FP inhib | Coupling enz | Tau fluor counter | Tau ThT inhib | Sfp PPTase inh
Cc1c(CCOC(=O)C23CC4(C)CC(C)(CC(C)(C4)C2)C3)sc[n+]1CC(=O)c1ccccc1 | 1.3% | -0.1 | -22.3% | ? | ?
CCc1cc(C(=O)N=Nc2c(O)[nH]c3c(Br)cc(Br)cc23)c2ccccc2n1 | -1.3% | 0.9 | ? | 7.08µM* | -15.3%
CC1=C([N+](=O)[O-])C(c2cccc(Br)c2)C2=C(N1)c1ccccc1C2=O (stereo not drawn) | ? | -5.1 | 14.1µM*[quencher] | 15.8µM* | ?
N#CC1=C2SCN(Cc3ccco3)CN2C(=O)CC1c1ccc(Cl)cc1 (stereo not drawn) | ? | -5.2 | -20.9% | 17.8µM* | 2.51µM*
O=C(NCCCc1nc2ccccc2n1Cc1ccccc1Cl)c1ccco1 | 2.4% | . | -5.3% | -6.7% | .
NC(=O)c1cccc(-c2cc(Nc3ccc(OC(F)(F)F)cc3)ncn2)c1 | 28.2µM* | 0.8 | ? | ? | 5.2%
Cc1ccc(-n2c(C)cc(/C=C3\SC(=O)NC3=O)c2C)cc1 | . | 3.4 | . | . | -6.6%
CC(=O)c1cccc(NC(=O)CN2CCN(Cc3ccccc3)CC2)c1 | . | -1.2 | . | . | 56.2µM*
COCCCNC(=O)C1CCN(c2nc3ccc(Cl)cc3[nH]2)CC1 | -0.2% | . | -14.3% | -15.8% | .
CCn1c(CNC(=O)c2ccc(OC)cc2)nnc1SCC(=O)Nc1ccccc1 | -8.5% | . | -9.4% | -5.0% | .
COC(=O)c1ccc(NC(=O)c2c(NCc3ccc(C)o3)sc3c2CCCC3)cc1 | -0.2% | . | ? | ? | .
NC(=S)Nc1nc2ccccc2s1 | ? | -1.8 | -18.6% | -11.4% | 50.1µM*
CCOC(=O)CNc1oc(-c2ccccc2)nc1-c1ccccc1 | 0.1% | 3.5 | -6.3% | -6.8% | -0.4%
CC1=Nc2cccc3cccc(c23)N1 | ? | 0.1 | ? | 22.4µM* | ?
NS(=O)(=O)c1cccc(NC(=O)c2cc(=O)c3ccccc3o2)c1 | . | 1.0 | . | . | -5.7%
COC(=O)C1CSc2[nH]c(=O)sc2C1c1ccc(O)c(OC)c1 (stereo not drawn) | 5.1% | -20.3 | 2.5% | 1.7% | 56.2µM*
Cc1cccc(-c2noc(CN(C3CCCCC3)S(=O)(=O)c3ccc(F)cc3)n2)c1 | -10.8% | . | ? | ? | .
CN(C)c1ccc(C(CNC(=O)c2ccccc2Br)c2c[nH]c3ccccc23)cc1 (stereo not drawn) | ? | 1.1 | ? | ? | -4.0%
Cc1cc(Sc2nc(N)ncc2[N+](=O)[O-])ncn1 | 2.7% | 0.7 | ? | ? | 22.4µM*
COc1ccc(N(Cc2cc(=O)[nH]c3ccccc23)C(=O)c2ccco2)cc1 | -5.1% | 8.2 | 6.9% | 10.8% | 56.2µM*
CCOc1ccc(NC(=O)CCc2c(C)nc3cc(-c4ccccc4OC)nn3c2C)cc1 | 7.9% | . | -19.8% | ? | .
CCCCC(CCC(=O)O)(C(=O)OCC)c1csc(Nc2ccccc2)n1 (stereo not drawn) | 4.1% | 1.9 | -3.3% | -17.1% | 14.1%
CCCCNC(=S)Nc1cccc2cnccc12 | 2.6% | -18.2 | -7.1% | -8.9% | -17.3%

High-throughput results: PubChem, National Center for Advancing Translational Sciences (NCATS)
